Sampled rows, rich in hits. Any-hit rate of the full collection: about 14%.
HCMV antiviral: inhibitors of human cytomegalovirus | activity change, negative = inhibition, % at 57.5 µM | 410,000 tested, 4.5% active | HFF cells, HCMV-luciferase reporter, 72 h; stronger effect = lower value; in the data active = activity change below about -60%; inconclusive = no clear call, values can overlap the other calls; inactive = above about -39%
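Two-dose cell screen: HFF monolayers treated with compounds and infected with luciferase-expressing HCMV at 1 PFU/cell, 72 h at 37C, then lysed for luciferase measurement.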
Lassa entry inh: Lassa virus entry inhibition; 300,000 tested, 1.2% active; Lassa virus pseudotype entry inhibition, cell reporter; Potency, µM (series often up to 37.9 µM), for the others: at the top dose activity change, negative = inhibition, actives largely listed as inhibitors; calls by dose curve; tested in HEK293 cells; note: potency is the fitted concentration of half-maximal effect; nearly all actives have a fitted effect of over 50% in size
Pf growth 96h: P. falciparum growth inhibition at 96 hour, primary screen for plastid delayed-death inhibitors; P. falciparum luciferase reporter growth, 96 h; 320,000 tested, 6.9% active; Potency, µM (titrated, usually from 28.7 µM), without a hit: at the highest dose activity change, negative = inhibition, actives largely listed as inhibitors; note: potency is the fitted concentration of half-maximal effect
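Erythrocytes infected with luciferase-expressing P. falciparum were dispensed at 2% hematocrit and 0.05% parasitemia (final), then incubated with compounds 96 hours at 37 C in 5% CO2. Luminescence after detection reagent addition reported growth.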
Pf growth 48h: P. falciparum growth inhibition at 48 hours (one generation) | AID 504832 | Potency, µM (highest dose often 28.7 µM), without a hit: top-dose activity change, negative = inhibition, most hits filed as inhibitors | P. falciparum luciferase growth in erythrocytes, 48 h | 310,000 tested, 5.9% active; note: potency is the fitted concentration of half-maximal effect
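Luciferase-expressing P. falciparum in infected erythrocytes (2% hematocrit, 0.1% parasitemia final) in RPMI 1640/0.5% Albumax were exposed to compound for 48 hours at 37 C, 5% CO2; growth read as luminescence.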
Marburg entry inh: Marburg virus entry inhibition. 300,000 tested, 1.8% active. Potency, µM (series often up to 37.8 µM), inactives show at the top dose activity change, negative = inhibition, most hits filed as inhibitors. Marburg virus pseudotyped entry inhibition, cell reporter; calls by dose curve; tested in HEK293 cells; note: potency is the fitted concentration of half-maximal effect
HCV inh: HCV inhibition; 340,000 tested, 3.4% active; AID 651820; Potency, µM (series often up to 41.8 µM), for inactives: at the highest dose activity change, negative = inhibition, most hits filed as inhibitors; Huh7.5.1 HCVcc-Cre infection, luciferase reporter, 44 h; note: potency is the fitted concentration of half-maximal effect
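A cell-based infection assay in which seeded cells (1,000 per well) receive test compound after 4 h, are inoculated with HCVcc-Cre at approximately 0.5 moi, and are incubated 44 h before luminescence detection.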
Starred values were filed as active, the others as inactive; i = inactive; u = inconclusive; x = no result shown; + = active, no number; [ ] = remark or other dose. Unless noted, calls come from the whole dose curve; as a rule, active = well fitted inhibition curve with a large enough effect; inconclusive = small, poorly fitted or top-dose-only effect, or another doubt; inactive = no such curve, though single readings can be large or run the other way. % is set by controls: 0 for no effect and ±100 for the full control effect.

SMILES	HCMV antiviral	Lassa entry inh	Pf growth 96h	Pf growth 48h	Marburg entry inh	HCV inh
COc1ccc(N(CC(=O)NCc2cccnc2)S(=O)(=O)c2ccc(C)c([N+](=O)[O-])c2)cc1	-30	-13%[46.1 µM]	u	13%	-5%[46.1 µM]	0%
CCOC(=O)CN1C(=O)[C@@]2(CC(C)=CC[C@@H](COc3ccccc3)O2)c2c(Br)cccc21	x	x	x	x	-35%[14.2 µM]	x
CC1CC(C)CN(S(=O)(=O)c2ccccc2[N+](=O)[O-])C1 (stereo not drawn)	-72*	2%	-3%	-23%	-13%	5%
COc1ccc([N+](=O)[O-])cc1NC(=O)CSc1nc(C)cc(C)n1	u	-9%	u	4%	u	u
Cn1c(-c2cccc(C(F)(F)F)c2)cc2cnc(Nc3cccc(Oc4ccccc4)c3)cc21	-11	x	x	x	x	x
CC1(C)Cc2c(sc3c2c(=N)n(Cc2ccco2)c(=O)n3Cc2ccccc2)CO1	-33	u	-21%	9.3µM*	u	u
COc1ccc(NC(=O)C(C)n2nc(-c3cc(C)ccc3C)c3c(c2=O)CCCC3)cc1 (stereo not drawn)	-2	-17%[46.1 µM]	x	x	u	x
NC(=O)C[n+]1cccc(CNC(=O)c2ccc(OC(F)F)cc2)c1	-15	3%	27%	31%	6%[46.1 µM]	-2%
COc1ccc(-c2nc(C(=O)NCC3CCCO3)cc3c2[nH]c2ccccc23)cc1 (stereo not drawn)	u	x	7.4µM*	5.2µM*	x	3.5µM*
OC(c1ccc(F)cc1)c1nc(-c2ccccc2)cs1 (stereo not drawn)	48	x	x	x	x	x
CC(C)(C)NC(=O)CN1C(=O)NC(c2ccccc2)(c2ccccc2)C1=O	-81*	1%[46.1 µM]	3%	u	6%[46.1 µM]	-8%
CC(Sc1nnnn1-c1ccccc1)C(=O)Nc1ccccc1-c1ccccc1 (stereo not drawn)	u	-6%	2.9µM*	u	u	-1%
Cc1cc(C(=O)N2CCCC(CNS(=O)(=O)c3cccs3)C2)nn1C (stereo not drawn)	-33	u	-18%	1%	23%[46.1 µM]	0%
O=C(Nc1cccc(S(=O)(=O)NC2=NCCC2)c1)c1ccc(C(F)(F)F)cc1	-60*	0%	x	x	-15%	u
O=C1CN=C(c2cccc(Br)c2)c2cc(Br)ccc2N1	-24	u	-1%	-4%	7.9µM*	-28%
Cc1ccc(CN(C(=O)c2ccc(OCC(C)C)cc2)c2ccccn2)o1	82	17%[46.1 µM]	x	x	u	x
Cc1cc(S(=O)(=O)NC2CCCCC2)ccc1-n1cnnn1	-38	-2%	-2%	-21%	u	0%
Cc1cc(NC(=O)CSCC(=O)Nc2ccc(C)c(C)c2)no1	+	x	-34%	-10%	x	-7%
CCOC(=O)C1CCN(S(=O)(=O)c2cc(Br)cc3c2N(C(=O)C2CC2)CC3)CC1	69	10%	-1%	8.3µM*	-8%	12%
COC(=O)c1c(NC(=O)/C=C/C(=O)O)sc(C)c1-c1ccc(C)c(C)c1	-35	-21%	u	u	u	-4%
Cc1nn(Cc2ccccc2)c(C)c1NC(=O)c1cc(-c2ccco2)on1	1	-17%	49%	u	u	-30%
CCCCCn1ccc(=O)c2c(C(F)(F)F)nccc21	-66*	u	u	-6%	u	11µM*
Cc1ccccc1S(=O)(=O)Cc1ccc(C(=O)N2CCN(c3ccccc3F)CC2)o1	-34	u	u	u	u	10µM*
O=C(CN(c1cccc([N+](=O)[O-])c1)S(=O)(=O)c1ccccc1)N(Cc1ccccc1)Cc1ccccc1	-62*	u	46%	u	u	3%
Cc1csc(Nc2nc(N)c(C(=O)Nc3ccccc3)o2)n1	161	x	3.3µM*	5%[0.00184 µM]	x	-28%
SMILES	HCMV antiviral	Lassa entry inh	Pf growth 96h	Pf growth 48h	Marburg entry inh	HCV inh
COC(=O)[C@@H]1[C@@H](C(=O)OC)C2(c3ccccc3-c3ccccc32)N(c2ccc(Cl)cc2)N1C#N	-82*	u	u	u	10µM*	1.8µM*
COc1cc(C(=O)NCc2cc(C)nc3ccccc23)cc(OC)c1OC	74	0%	-25%	u	-18%	-4%
Cc1ccc(C)n1C1C(=O)N(C)c2ccc(OC(F)(F)F)cc21 (stereo not drawn)	-1	x	x	x	x	x
Cc1cc(N[C@@H](CC(C)C)C(=O)O)nc(Cc2ccccc2)n1	x	x	x	x	22%	x
COc1ccc(-c2cc(C(F)(F)F)nc(SCC(=O)N(C)Cc3ccccc3)n2)cc1	-16	u	x	x	-10%[46.1 µM]	x
C/C(=N\NC(=O)CO/N=C(\C)c1cccs1)c1ccc(N)cc1	-31	x	-17%	41%	x	-19%
O=c1c2ccccc2nc(SCc2ccccc2Cl)n1Cc1ccccc1	-26	11%	u	u	-2%	-22%
Cn1cc(CN2CCCC(C(=O)c3cc(F)ccc3F)C2)c2ccccc21 (stereo not drawn)	-30	u	u	u	10µM*	-19%
O=C(Nc1ccc2c(c1)OCCO2)C1C(c2ccccc2)=Nc2ccccc2N1C(=O)c1cccnc1 (stereo not drawn)	124	x	x	x	x	x
COc1cc(OC)c(NC(=O)c2c(C)nn(-c3ccc(C)cc3)c2-n2cccc2)cc1Cl	-9	-2%[46.1 µM]	x	x	x	x
Cc1ccc(C)c(N2CCN(C(=O)C3CCN(c4nnc(N5CCCC5=O)s4)CC3)CC2)c1	-30	u	4%	x	u	u
CC(C)(C)n1nnnc1C(c1cccc(C#N)c1)N1CCCc2ccccc21 (stereo not drawn)	-17	-4%	23%	9.3µM*	-13%	-1%
O=C(c1ccncc1)N1CCN(S(=O)(=O)c2ccc3ccccc3c2)CC1	-38	x	46%	-13%	x	u
Cc1nn(C)c(C)c1N1C(=O)c2cccc3c(Br)ccc(c23)C1=O	-74*	-18%	-3%	-25%	-27%	u
